# High-throughput results from PubChem BioAssay.
# LmPK inh – LmPK (Leishmania mexicana) enzyme inhibition; Potency, µM (doses to about 57.5 µM), for inactives: top-dose activity change, negative = inhibition, actives largely listed as inhibitors; Q27686; purified LmPK, Kinase-Glo ATP luminescence, 1 h; 290,000 tested, 0.37% active; AID 1721; active = well fitted curve in the direction sought with a large enough effect; inconclusive = small, poorly fitted or top-dose-only effect, or another doubt; inactive = no such curve, though single readings can be large; an effect the other way counts as inactive or inconclusive; note: potency is the fitted concentration of half-maximal effect; % is set by controls: 0 for no effect and ±100 for the full control effect
# Target sequence (Q27686 whole entry, looked up): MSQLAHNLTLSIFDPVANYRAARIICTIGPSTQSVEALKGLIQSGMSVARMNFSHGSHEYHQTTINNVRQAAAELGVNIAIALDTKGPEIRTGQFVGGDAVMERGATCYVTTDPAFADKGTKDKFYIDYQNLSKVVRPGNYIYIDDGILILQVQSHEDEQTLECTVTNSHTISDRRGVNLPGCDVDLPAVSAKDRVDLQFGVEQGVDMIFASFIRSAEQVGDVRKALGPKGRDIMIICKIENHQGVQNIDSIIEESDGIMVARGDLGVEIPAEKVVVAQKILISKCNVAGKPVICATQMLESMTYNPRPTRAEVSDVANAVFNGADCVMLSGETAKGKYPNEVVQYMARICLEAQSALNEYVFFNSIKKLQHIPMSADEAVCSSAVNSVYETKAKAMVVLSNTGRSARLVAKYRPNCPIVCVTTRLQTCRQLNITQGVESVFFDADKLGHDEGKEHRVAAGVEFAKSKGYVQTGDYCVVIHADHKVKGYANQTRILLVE
#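 Purified LmPK (0.1 nM) with 0.5 mM PEP and 0.1 mM ADP in imidazole buffer pH 7.2 with MgCl2/KCl, 1 h at room temperature. ATP formed was read by luciferase luminescence and normalized to no-enzyme and uninhibited controls.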
# RE007 growth inh – less growth of the S. pombe RE007 Vpr strain; S. pombe RE007 Vpr strain, BacTiter-Glo ATP luminescence, 24 h; Potency, µM (titrated, usually from 92.2 µM), inactives show at the highest dose activity change, negative = less growth, actives largely listed as inhibitors; 360,000 tested, 0.21% active; active = well fitted falling curve with a large enough effect; inconclusive = small, poorly fitted or top-dose-only effect; inactive = no such curve, though single readings can be large or run the other way; note: potency is the fitted concentration of half-maximal effect; % is set by controls: 0 for no effect and ±100 for the full control effect; nearly all actives have a fitted effect of over 50% in size
#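 Fission yeast strain RE007, carrying one chromosomally integrated HIV-1 vpr copy, was seeded at OD 0.01 in PMG+AL medium with 23 nL pinned compound. After 24 h at 30 °C and 99% humidity, viability was read by BacTiter-Glo luminescence.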
# NS1 inh – inhibitors of influenza NS1 protein function; AID 2326; Potency, µM (doses to about 46.1 µM), inactives show top-dose activity, positive = more growth; 270,000 tested, 0.4% active; note: potency is the fitted concentration of half-maximal effect; actives are rising curves; nearly all actives have a fitted effect of over 50% in size
#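 Read-out: OD600 growth recovery of NS1-expressing budding yeast. Cells grown overnight at 30C in -URA glucose medium, washed, resuspended and diluted 1:100 in 2% galactose assay medium, pH 6.0. Same strain lacking NS1 served as positive control.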
# Tb PYK inh – T. brucei pyruvate kinase inhibition; TbPYK enzyme, Kinase-Glo Plus ATP luminescence, 45 min; 410,000 tested, 0.12% active; Potency, µM (highest dose often 76.8 µM), without a hit: top-dose activity, negative = inhibition, most hits filed as inhibitors; AID 624173; Q57TT1; active = well fitted curve in the direction sought with a large enough effect; inconclusive = small, poorly fitted or top-dose-only effect, or another doubt; inactive = no such curve, though single readings can be large; an effect the other way counts as inactive or inconclusive; note: potency is the fitted concentration of half-maximal effect; % is set by controls: 0 for no effect and ±100 for the full control effect; nearly all actives have a fitted effect of over 50% in size
#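 Quantitative HTS: titrated library compounds versus trypanosomal pyruvate kinase in TEA buffer (pH 7.2) containing KCl, MgCl2, BSA and Tween-20. Reactions were initiated with ADP, 130 uM final. Kinase-Glo Plus luminescence was read after 45 min at RT.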
# Flu NS1 inh – influenza NS1 function inhibition validation; shares compounds with NS1 inh; influenza NS1 function cell assay, 15-point titration; activity change, negative = inhibition, % at 32.9 µM; 1,400 tested, under 10 active; AID 492980; note: 0% is about no effect
# PR8 titer – reduces influenza A/PR/8/34 replication in MDCK cells; shares compounds with NS1 inh; MDCK infected influenza A/PR/8/34, virus titer TCID50; stronger effect = lower value; virus titer (log TCID50), log10 TCID50 at 5 µM; 95 tested, 30% active; AID 504647; call rule not given here
# * hit, by the source's call; ? = inconclusive; · = no result shown; [ ] = remark or other dose. In the library only some 0.77% were active in any assay of this set; here they are far more common. Unless noted, calls come from the whole dose curve.
SMILES,LmPK inh,RE007 growth inh,NS1 inh,Tb PYK inh,Flu NS1 inh,others
NS(=O)(=O)c1ccc(N/C=C\C(=O)c2ccc(F)cc2)cc1,-16%,-21%,-1%,-6%,·,
Cc1[nH]c2ccccc2c1NC(=O)CN1CCN(c2cccc(C(F)(F)F)c2)CC1,4%,-7%,-131%,-2%,·,
Cc1ccc(CCc2nnc(SCC(=O)Nc3ccccc3Cl)n2-c2ccccc2)o1,9%,12%,-19%,-27%,·,
Nc1cc(N)nc(SCC(=O)N2CCN(S(=O)(=O)c3ccccc3)CC2)n1,1%,18%,11µM*,6%,4,
CCN(CC)c1cc(-c2ccccc2)ncn1,2%,-2%,-7%,4%,·,
CCOc1ccc2nc(Cl)c(C3CC(c4ccco4)=NN3S(=O)(=O)c3ccccc3)cc2c1 (stereo not drawn),1%,4%,10µM*,-7%,-19,
C[C@]12C=CC(=O)C=C1CCC1C2=CC[C@]2(C)[C@@H](C(=O)CN3CCN(c4cc(N5CCCC5)nc(N5CCCC5)n4)CC3)CC[C@@H]12 (stereo partly drawn),·,·,35µM*,·,?,
Clc1ccc(N=c2ssnc2Cl)nc1,2%,?,0%,?,·,
Cc1c(OC(C)C(=O)NC(Cc2c[nH]c3ccc(O)cc23)C(=O)O)ccc2c1oc(=O)c1ccccc12 (stereo not drawn),-5%,0%,17%,2%,·,
NC(Cc1c[nH]c2ccccc12)C(=O)NCc1ccccc1 (stereo not drawn),1%,2%,?,-5%,1,
COC(=O)[C@H]1C[C@@H]1[C@H](NC(=O)[C@H]1C[C@@H]1[C@H](NC(=O)OCc1ccccc1)c1ccccc1)c1ccccc1,3%,-9%,10µM*,2%,-5,
O=C(COC(=O)c1ccc[nH]c1=O)Nc1ccc(S(=O)(=O)N2CCCC2)cc1,3%,-7%,11µM*,0%,3,PR8 titer=7.7
CCN(CC)C(=O)CSc1nc2cccnc2n1-c1ccccc1OC,-2%,-12%,-1%,1%,·,
COc1ccccc1Nc1nc(N)nc(CSC(=S)N2CC(C)CC(C)C2)n1 (stereo not drawn),2%,-5%,10µM*,-1%,?,
COc1ccc(S(=O)(=O)N2CCN(C(=O)C3CC3)CC2)cc1,1%,-3%,?,-2%,-2,
CC1(C)CC(=O)C2=C(C1)O[C@@]1(CCCCN3C(=O)c4ccccc4C3=O)Cc3cc(C#N)ccc3C2O1,-6%[11.5 µM],·,8%,·,·,
CCCC(CCC)C(=O)OC1C[C@H]2CC[C@@H](C1)[N+]2(C)C (stereo partly drawn),-3%,-10%[18.4 µM],?,2%,12,
COc1ccc(CC(=O)NCc2ccc3c(c2)CCN3C(=O)c2ccc(C)cc2)cc1OC,·,·,·,-3%,·,
COc1ccccc1-c1nnc(C2CCN(C(=O)c3cccc(Cl)c3)CC2)o1,·,·,·,-6%,·,
COc1ccccc1C/C(N)=N/OC(=O)COc1ccc(C)cc1,-3%,0%,?,3%,?,
CCS(=O)(=O)N1CCc2cc(C(=O)NCc3ccc(Cl)cc3)ccc21,·,·,·,-5%,·,
O=C(CSc1nc2ccccc2c(=O)n1-c1ccc(F)cc1)Nc1cc(S(=O)(=O)N2CCOCC2)ccc1Cl,4%,5%,13µM*,-7%,6,
Cc1cc(=O)oc2cc(O)c(CN(C)CC(=O)O)cc12,·,·,0%,·,·,
C/C(=N\Nc1nc2ccc(Cl)cc2o1)c1ccccc1,4%,-6%,8.9µM*,1%,?,
O=C(c1cc(Br)ccc1O)c1cc(Br)ccc1O,·,·,-36%,·,·,
SMILES,LmPK inh,RE007 growth inh,NS1 inh,Tb PYK inh,Flu NS1 inh,others
O=C(CN1CCCCCC1=O)OCc1ncc(-c2ccccc2)o1,-7%,-15%,0.45µM*,5%,0,PR8 titer=8.5
COc1ccc(-n2c(=S)[nH]c3cc(C(=O)NCc4ccco4)ccc3c2=O)c(OC)c1,-1%,-9%,13µM*,-2%,4,
Cc1noc(/C=C/N(C)C)c1S(=O)(=O)N1CCCC(C(=O)NC(C)c2ccccc2)C1 (stereo not drawn),5%,7%,1.8µM*,0%,?,PR8 titer=7.7
Cc1ccccc1CNC(=O)c1nn(-c2ccccc2F)nc1CO,·,·,·,0%,·,
CC1=C(C(=O)OC(C)C)C(c2cccc([N+](=O)[O-])c2)n2c(cc(=O)[nH]c2=S)N1 (stereo not drawn),3%,29%,11µM*,2%,36,
CCCC(c1nnnn1CCC(C)C)N1CCC(C(N)=O)CC1 (stereo not drawn),-2%,-6%,1.1µM*,-1%,0,
COc1ccccc1-n1c(SCC(=O)NC(C)(C)C)nc(O)cc1=O,1%,3%,8.9µM*,-1%,36,PR8 titer=7.7
Cc1ccc(S(=O)(=O)c2cc3c(=O)n4ccccc4nc3n(CC3CCCO3)c2=N)cc1C (stereo not drawn),4%,·,8.9µM*,-7%,?,
CCN(CCO)c1nc(SC)nc2c1sc1nc(-c3ccco3)c3c(c12)CCC3,2%,-21%,?,-8%,-1,
CCCCOc1ccc(C2c3c(oc4ccc(C)cc4c3=O)C(=O)N2CCCN(C)C)cc1OCC (stereo not drawn),·,·,·,3%,·,
CC1=C(C(=O)Nc2cccc(C(F)(F)F)c2)C(c2ccccn2)n2ncnc2N1 (stereo not drawn),·,·,·,-1%,·,
Fc1ccc(Nc2c(-c3c[nH]c4ccccc34)nc3ccccn23)cc1,·,·,·,0%,·,
CS(=O)(=O)N1CCc2cc(-c3csc(NC(=O)Cc4ccccc4)n3)ccc21,4%,-4%,10µM*,-2%,4,
c1cc2c(cc1Nc1nc(-c3ccc4c(c3)OCO4)cs1)OCCO2,-1%,27%,7.1µM*,-9%,-12,
Cc1cc(C)cc(C(=N)c2ccccc2Cc2cccc3ccccc23)c1,·,·,-11%,·,·,
Cc1ccsc1C(=O)Nc1ccc(OCc2ccccc2)cc1,-11%,7%,6%,-6%,·,
Cc1cc(C(=O)O)ccc1-n1c(C)cc(/C=C2\SC(=O)NC2=O)c1C,-8%,4%,11µM*,-13%,17,
COc1ccc(S(=O)(=O)N2CCCCC2)cc1NS(=O)(=O)c1cc(Cl)ccc1Cl,1%,·,22µM*,-2%,49,PR8 titer=8.5
N/C(=N\OC(=O)c1ccco1)c1ccc(Br)cc1,-22%,?,-185%,4%,·,
Cc1cc(C)c2nc(NC(=O)c3cccc(S(=O)(=O)N4CCc5ccccc54)c3)sc2c1,1%,-1%,18µM*,-4%,18,
C/C=C\C=C/C(=O)Nc1cccc(C2=NOC3(C2)C[C@@H](C(N)=O)N(C(=O)c2ccccc2)C3)c1 (stereo partly drawn),2%,·,1µM*,·,-11,
Brc1ccc(C2Nc3cccc4cccc(c34)N2)o1,-11%,0%,?,-11%,2,
